# ± gives the standard deviation of the averaged measurements. About 6,500 targets were measured; listed, in parts, are those with the largest changes and a random draw of the rest.
# Compound: Nc1ncnc2c1ncn2[C@@H]1O[C@H](COP(=O)(O)OP(=O)(O)OP(=O)(O)O)[C@@H](O)[C@H]1O [adenosine triphosphate]
# Test: NP40-soluble protein abundance relative to vehicle (solubility fold change) (ratio); higher = more soluble protein in presence of ATP
# Procedure, shortened: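 Jurkat crude lysate (Dounce-homogenised) was treated with eight concentrations from 0.1 to 10 mM for 10 min at room temperature, then 3 min at 37 °C. It was solubilised with 0.8% NP40 and benzonase (60 min, 4 °C) and ultracentrifuged, and the supernatant was TMT-labelled for LC-MS/MS. Intensities were vsn-normalised, and the value is the fold change against the NP40-processed vehicle per replicate, from three independent experiments.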
# Sequence of UniProt Q96AQ6 (Q96AQ6 whole entry): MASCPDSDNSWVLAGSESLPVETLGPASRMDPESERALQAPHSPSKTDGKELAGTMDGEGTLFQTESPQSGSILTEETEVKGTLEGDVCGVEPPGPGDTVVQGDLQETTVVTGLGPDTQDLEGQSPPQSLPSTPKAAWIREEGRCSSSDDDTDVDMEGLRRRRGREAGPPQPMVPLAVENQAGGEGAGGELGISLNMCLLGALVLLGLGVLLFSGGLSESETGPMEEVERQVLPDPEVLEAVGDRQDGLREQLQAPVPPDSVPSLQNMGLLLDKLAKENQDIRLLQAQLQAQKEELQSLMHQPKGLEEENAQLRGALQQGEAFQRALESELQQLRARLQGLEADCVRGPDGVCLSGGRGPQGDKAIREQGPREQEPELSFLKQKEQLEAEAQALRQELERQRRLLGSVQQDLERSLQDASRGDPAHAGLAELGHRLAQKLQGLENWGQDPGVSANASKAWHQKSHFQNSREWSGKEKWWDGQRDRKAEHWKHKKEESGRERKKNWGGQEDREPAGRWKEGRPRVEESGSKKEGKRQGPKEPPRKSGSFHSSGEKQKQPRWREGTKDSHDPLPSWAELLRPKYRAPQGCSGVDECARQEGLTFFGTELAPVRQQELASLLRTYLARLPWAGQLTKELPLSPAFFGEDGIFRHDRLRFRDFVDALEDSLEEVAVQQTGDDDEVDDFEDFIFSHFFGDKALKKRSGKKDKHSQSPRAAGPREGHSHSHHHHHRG
# Sequence of UniProt Q96T23 (Q96T23 whole entry): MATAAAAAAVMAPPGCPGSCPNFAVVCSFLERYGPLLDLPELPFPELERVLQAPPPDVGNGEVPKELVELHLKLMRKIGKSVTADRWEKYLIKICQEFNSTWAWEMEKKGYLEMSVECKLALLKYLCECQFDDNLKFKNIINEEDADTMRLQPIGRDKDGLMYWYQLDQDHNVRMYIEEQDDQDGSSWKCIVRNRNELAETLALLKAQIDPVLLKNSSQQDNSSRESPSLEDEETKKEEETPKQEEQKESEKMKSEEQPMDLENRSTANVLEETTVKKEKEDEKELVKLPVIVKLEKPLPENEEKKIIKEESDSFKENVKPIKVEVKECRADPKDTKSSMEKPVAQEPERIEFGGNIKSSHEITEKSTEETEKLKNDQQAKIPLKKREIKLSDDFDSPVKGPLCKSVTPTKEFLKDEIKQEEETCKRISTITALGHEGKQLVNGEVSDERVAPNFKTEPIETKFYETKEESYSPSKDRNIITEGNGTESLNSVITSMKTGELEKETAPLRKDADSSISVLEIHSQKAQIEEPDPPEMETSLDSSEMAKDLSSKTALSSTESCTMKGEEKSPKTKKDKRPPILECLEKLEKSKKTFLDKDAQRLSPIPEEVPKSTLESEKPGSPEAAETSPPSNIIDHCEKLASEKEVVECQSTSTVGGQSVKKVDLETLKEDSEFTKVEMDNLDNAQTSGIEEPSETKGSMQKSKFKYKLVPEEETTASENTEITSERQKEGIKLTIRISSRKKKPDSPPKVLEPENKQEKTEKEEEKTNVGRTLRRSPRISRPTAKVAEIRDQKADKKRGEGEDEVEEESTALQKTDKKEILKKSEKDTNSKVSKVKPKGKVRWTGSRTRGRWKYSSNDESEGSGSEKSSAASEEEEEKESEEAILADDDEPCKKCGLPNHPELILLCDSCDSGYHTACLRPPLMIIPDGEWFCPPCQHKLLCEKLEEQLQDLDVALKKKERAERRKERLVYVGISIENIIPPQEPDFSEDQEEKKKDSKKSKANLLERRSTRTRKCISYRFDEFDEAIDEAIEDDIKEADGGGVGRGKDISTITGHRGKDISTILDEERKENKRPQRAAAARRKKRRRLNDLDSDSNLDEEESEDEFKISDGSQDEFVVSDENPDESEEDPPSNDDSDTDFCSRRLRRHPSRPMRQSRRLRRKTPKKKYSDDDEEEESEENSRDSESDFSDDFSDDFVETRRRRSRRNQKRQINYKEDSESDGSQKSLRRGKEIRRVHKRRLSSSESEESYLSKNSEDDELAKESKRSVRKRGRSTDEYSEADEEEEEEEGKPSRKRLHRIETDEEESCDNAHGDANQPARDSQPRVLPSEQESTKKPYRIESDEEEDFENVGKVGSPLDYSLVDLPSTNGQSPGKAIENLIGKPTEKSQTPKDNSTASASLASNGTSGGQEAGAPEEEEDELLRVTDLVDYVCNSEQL
# Sequence of UniProt Q9BRQ0 (Q9BRQ0 whole entry, one chain of several): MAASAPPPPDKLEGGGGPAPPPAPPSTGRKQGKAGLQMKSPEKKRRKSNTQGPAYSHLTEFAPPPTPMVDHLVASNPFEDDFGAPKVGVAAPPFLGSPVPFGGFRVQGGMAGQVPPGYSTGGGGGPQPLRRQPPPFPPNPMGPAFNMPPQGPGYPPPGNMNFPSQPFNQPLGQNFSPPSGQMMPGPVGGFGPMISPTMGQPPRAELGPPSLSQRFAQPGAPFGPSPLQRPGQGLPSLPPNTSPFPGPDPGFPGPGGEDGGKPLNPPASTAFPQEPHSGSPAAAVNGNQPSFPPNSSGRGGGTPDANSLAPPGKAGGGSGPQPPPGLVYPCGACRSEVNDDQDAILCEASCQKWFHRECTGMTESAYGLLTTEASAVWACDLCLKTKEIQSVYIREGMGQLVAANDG
# Sequence of UniProt Q96EZ8 (Q96EZ8 whole entry): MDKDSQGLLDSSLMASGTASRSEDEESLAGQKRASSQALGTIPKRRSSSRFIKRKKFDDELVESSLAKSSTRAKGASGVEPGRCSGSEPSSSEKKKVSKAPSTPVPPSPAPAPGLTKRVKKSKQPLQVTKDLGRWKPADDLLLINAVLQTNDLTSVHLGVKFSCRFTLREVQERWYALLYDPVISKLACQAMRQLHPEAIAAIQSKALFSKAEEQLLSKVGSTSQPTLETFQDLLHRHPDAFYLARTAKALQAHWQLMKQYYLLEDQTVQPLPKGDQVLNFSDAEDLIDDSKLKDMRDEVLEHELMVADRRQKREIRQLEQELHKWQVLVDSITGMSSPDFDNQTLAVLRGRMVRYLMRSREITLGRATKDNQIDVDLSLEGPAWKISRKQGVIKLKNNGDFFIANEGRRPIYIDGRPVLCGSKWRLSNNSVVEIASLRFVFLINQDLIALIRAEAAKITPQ
# Sequence of UniProt Q9C073 (Q9C073 whole entry): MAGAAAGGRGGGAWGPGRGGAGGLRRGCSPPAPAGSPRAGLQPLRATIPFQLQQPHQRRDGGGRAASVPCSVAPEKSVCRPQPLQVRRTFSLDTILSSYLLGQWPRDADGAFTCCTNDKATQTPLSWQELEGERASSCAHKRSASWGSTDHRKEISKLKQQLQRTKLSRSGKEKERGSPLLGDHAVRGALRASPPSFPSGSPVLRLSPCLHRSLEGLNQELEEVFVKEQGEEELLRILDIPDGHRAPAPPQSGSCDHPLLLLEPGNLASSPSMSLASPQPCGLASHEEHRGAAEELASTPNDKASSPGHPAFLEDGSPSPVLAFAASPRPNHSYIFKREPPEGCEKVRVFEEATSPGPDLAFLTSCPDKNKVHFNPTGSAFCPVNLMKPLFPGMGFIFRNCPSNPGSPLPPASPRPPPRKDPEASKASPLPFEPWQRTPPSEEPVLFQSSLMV
# Sequence of UniProt Q969U7 (Q969U7 whole entry): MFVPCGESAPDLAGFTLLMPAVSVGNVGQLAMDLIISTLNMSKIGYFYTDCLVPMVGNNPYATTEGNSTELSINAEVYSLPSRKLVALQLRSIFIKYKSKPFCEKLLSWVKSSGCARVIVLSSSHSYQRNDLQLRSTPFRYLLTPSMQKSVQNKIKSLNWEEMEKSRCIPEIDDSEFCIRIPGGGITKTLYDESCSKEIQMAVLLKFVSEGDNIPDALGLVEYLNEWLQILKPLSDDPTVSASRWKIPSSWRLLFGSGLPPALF
# Sequence of UniProt Q96GN5 (Q96GN5 whole entry): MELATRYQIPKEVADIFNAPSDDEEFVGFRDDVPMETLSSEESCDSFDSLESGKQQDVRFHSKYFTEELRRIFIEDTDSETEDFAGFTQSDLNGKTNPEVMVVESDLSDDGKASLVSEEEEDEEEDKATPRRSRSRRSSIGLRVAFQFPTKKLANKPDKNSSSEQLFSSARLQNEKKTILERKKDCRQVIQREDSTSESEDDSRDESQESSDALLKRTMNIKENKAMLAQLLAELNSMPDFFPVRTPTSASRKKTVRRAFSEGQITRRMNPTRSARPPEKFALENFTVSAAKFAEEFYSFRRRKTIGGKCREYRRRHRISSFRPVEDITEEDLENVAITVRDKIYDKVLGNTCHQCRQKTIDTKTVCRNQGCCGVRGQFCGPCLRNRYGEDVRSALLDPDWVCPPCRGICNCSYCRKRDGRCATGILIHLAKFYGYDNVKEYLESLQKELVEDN
# Sequence of UniProt Q96JM3 (Q96JM3 whole entry): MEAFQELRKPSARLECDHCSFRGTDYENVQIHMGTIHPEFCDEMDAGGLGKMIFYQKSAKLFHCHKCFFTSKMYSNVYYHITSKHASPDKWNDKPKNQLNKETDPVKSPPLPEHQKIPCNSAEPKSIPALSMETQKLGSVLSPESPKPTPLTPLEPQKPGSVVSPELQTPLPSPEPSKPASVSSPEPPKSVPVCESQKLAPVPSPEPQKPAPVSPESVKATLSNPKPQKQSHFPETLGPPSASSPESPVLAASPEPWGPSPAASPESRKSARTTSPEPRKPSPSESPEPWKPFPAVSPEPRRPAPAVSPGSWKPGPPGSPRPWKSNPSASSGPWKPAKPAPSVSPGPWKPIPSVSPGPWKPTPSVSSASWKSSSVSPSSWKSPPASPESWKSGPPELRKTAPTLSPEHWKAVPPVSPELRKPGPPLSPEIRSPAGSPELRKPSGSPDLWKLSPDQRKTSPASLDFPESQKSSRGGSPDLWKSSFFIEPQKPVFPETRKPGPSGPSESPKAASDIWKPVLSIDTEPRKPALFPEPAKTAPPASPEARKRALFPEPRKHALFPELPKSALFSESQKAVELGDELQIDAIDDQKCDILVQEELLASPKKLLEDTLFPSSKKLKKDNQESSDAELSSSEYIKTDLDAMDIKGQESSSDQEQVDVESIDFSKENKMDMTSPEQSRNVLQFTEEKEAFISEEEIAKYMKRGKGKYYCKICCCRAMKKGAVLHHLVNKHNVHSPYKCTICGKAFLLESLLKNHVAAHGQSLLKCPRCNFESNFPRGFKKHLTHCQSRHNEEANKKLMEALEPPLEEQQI
target,measurement,setting,value
UniProt Q9H6W3,NP40-soluble protein abundance,concentration: 1mM,1.2 ± 0.019
same,NP40-soluble protein abundance,concentration: 2mM,1.25 ± 0.029
same,NP40-soluble protein abundance,concentration: 4mM,1.31 ± 0.063
same,NP40-soluble protein abundance,concentration: 6mM,1.46 ± 0.1
same,NP40-soluble protein abundance,concentration: 8mM,1.54 ± 0.11
same,NP40-soluble protein abundance,concentration: 10mM,1.73 ± 0.093
FAM117A (UniProt Q9C073),NP40-soluble protein abundance,concentration: 1mM,1.04 ± 0.03
same,NP40-soluble protein abundance,concentration: 2mM,0.992 ± 0.02
same,NP40-soluble protein abundance,concentration: 4mM,0.999 ± 0.039
same,NP40-soluble protein abundance,concentration: 6mM,1.01 ± 0.025
same,NP40-soluble protein abundance,concentration: 8mM,0.972 ± 0.053
same,NP40-soluble protein abundance,concentration: 10mM,0.972 ± 0.024
UniProt Q9NW64,NP40-soluble protein abundance,concentration: 1mM,1.05 ± 0.068
same,NP40-soluble protein abundance,concentration: 2mM,1.04 ± 0.041
same,NP40-soluble protein abundance,concentration: 4mM,1.07 ± 0.034
same,NP40-soluble protein abundance,concentration: 6mM,1.09 ± 0.05
same,NP40-soluble protein abundance,concentration: 8mM,1.1 ± 0.049
same,NP40-soluble protein abundance,concentration: 10mM,1.11 ± 0.019
UniProt Q96EZ8|Q96EZ8-2|Q96EZ8-3,NP40-soluble protein abundance,concentration: 1mM,1.08 ± 0.04
same,NP40-soluble protein abundance,concentration: 2mM,1.06 ± 0.053
same,NP40-soluble protein abundance,concentration: 4mM,1.08 ± 0.013
same,NP40-soluble protein abundance,concentration: 6mM,1.09 ± 0.093
same,NP40-soluble protein abundance,concentration: 8mM,1.14 ± 0.038
same,NP40-soluble protein abundance,concentration: 10mM,1.18 ± 0.044
UniProt Q96JM3,NP40-soluble protein abundance,concentration: 1mM,1.02 ± 0.043
same,NP40-soluble protein abundance,concentration: 2mM,1.02 ± 0.042
same,NP40-soluble protein abundance,concentration: 4mM,1.03 ± 0.048
same,NP40-soluble protein abundance,concentration: 6mM,1.12 ± 0.037
same,NP40-soluble protein abundance,concentration: 8mM,1.1 ± 0.039
same,NP40-soluble protein abundance,concentration: 10mM,1.12 ± 0.025
UniProt Q96AQ6|Q96AQ6-2,NP40-soluble protein abundance,concentration: 1mM,0.939 ± 0.053
same,NP40-soluble protein abundance,concentration: 2mM,0.927 ± 0.024
same,NP40-soluble protein abundance,concentration: 4mM,0.924 ± 0.028
same,NP40-soluble protein abundance,concentration: 6mM,0.953 ± 0.017
same,NP40-soluble protein abundance,concentration: 8mM,0.895 ± 0.01
same,NP40-soluble protein abundance,concentration: 10mM,0.9264 ± 0.0053
UniProt Q9BS26,NP40-soluble protein abundance,concentration: 1mM,0.982 ± 0.043
same,NP40-soluble protein abundance,concentration: 2mM,0.956 ± 0.035
same,NP40-soluble protein abundance,concentration: 4mM,0.943 ± 0.057
same,NP40-soluble protein abundance,concentration: 6mM,0.945 ± 0.067
same,NP40-soluble protein abundance,concentration: 8mM,0.952 ± 0.06
same,NP40-soluble protein abundance,concentration: 10mM,0.941 ± 0.054
NCOA5 (UniProt Q9HCD5),NP40-soluble protein abundance,concentration: 1mM,1.09 ± 0.031
same,NP40-soluble protein abundance,concentration: 2mM,1.22 ± 0.056
same,NP40-soluble protein abundance,concentration: 4mM,1.49 ± 0.062
same,NP40-soluble protein abundance,concentration: 6mM,1.85 ± 0.12
same,NP40-soluble protein abundance,concentration: 8mM,2.23 ± 0.12
same,NP40-soluble protein abundance,concentration: 10mM,2.76 ± 0.14
UniProt Q96GN5|Q96GN5-4|Q96GN5-2,NP40-soluble protein abundance,concentration: 1mM,1.09 ± 0.19
same,NP40-soluble protein abundance,concentration: 2mM,1.16 ± 0.23
same,NP40-soluble protein abundance,concentration: 4mM,1.23 ± 0.36
same,NP40-soluble protein abundance,concentration: 6mM,1.29 ± 0.35
same,NP40-soluble protein abundance,concentration: 8mM,1.34 ± 0.41
same,NP40-soluble protein abundance,concentration: 10mM,1.42 ± 0.57
UniProt Q9BRQ0|Q5T171,NP40-soluble protein abundance,concentration: 1mM,0.931 ± 0.11
same,NP40-soluble protein abundance,concentration: 2mM,0.887 ± 0.18
same,NP40-soluble protein abundance,concentration: 4mM,0.898 ± 0.15
same,NP40-soluble protein abundance,concentration: 6mM,0.944 ± 0.19
same,NP40-soluble protein abundance,concentration: 8mM,0.865 ± 0.15
same,NP40-soluble protein abundance,concentration: 10mM,0.909 ± 0.29
UniProt Q96B36|Q96B36-3,NP40-soluble protein abundance,concentration: 1mM,0.861 ± 0.098
same,NP40-soluble protein abundance,concentration: 2mM,0.826 ± 0.085
same,NP40-soluble protein abundance,concentration: 4mM,0.765 ± 0.029
same,NP40-soluble protein abundance,concentration: 6mM,0.826 ± 0.091
same,NP40-soluble protein abundance,concentration: 8mM,0.747 ± 0.071
same,NP40-soluble protein abundance,concentration: 10mM,0.693 ± 0.12
UniProt Q9HDC9,NP40-soluble protein abundance,concentration: 1mM,1.03 ± 0.13
same,NP40-soluble protein abundance,concentration: 2mM,1 ± 0.11
same,NP40-soluble protein abundance,concentration: 4mM,0.936 ± 0.039
same,NP40-soluble protein abundance,concentration: 6mM,0.903 ± 0.13
same,NP40-soluble protein abundance,concentration: 8mM,0.953 ± 0.06
same,NP40-soluble protein abundance,concentration: 10mM,0.953 ± 0.079
SRPK1 (UniProt Q96SB4),NP40-soluble protein abundance,concentration: 1mM,1.31 ± 0.091
same,NP40-soluble protein abundance,concentration: 2mM,1.39 ± 0.079
same,NP40-soluble protein abundance,concentration: 4mM,1.5 ± 0.099
same,NP40-soluble protein abundance,concentration: 6mM,1.63 ± 0.12
same,NP40-soluble protein abundance,concentration: 8mM,1.67 ± 0.083
same,NP40-soluble protein abundance,concentration: 10mM,1.74 ± 0.11
MRPS31 (UniProt Q92665),NP40-soluble protein abundance,concentration: 1mM,0.994 ± 0.058
same,NP40-soluble protein abundance,concentration: 2mM,0.93 ± 0.066
same,NP40-soluble protein abundance,concentration: 4mM,0.871 ± 0.062
same,NP40-soluble protein abundance,concentration: 6mM,0.923 ± 0.14
same,NP40-soluble protein abundance,concentration: 8mM,0.865 ± 0.088
same,NP40-soluble protein abundance,concentration: 10mM,0.857 ± 0.073
UniProt Q96T23|Q96T23-2,NP40-soluble protein abundance,concentration: 1mM,1.48 ± 0.043
same,NP40-soluble protein abundance,concentration: 2mM,1.62 ± 0.071
same,NP40-soluble protein abundance,concentration: 4mM,1.81 ± 0.041
same,NP40-soluble protein abundance,concentration: 6mM,2 ± 0.1
same,NP40-soluble protein abundance,concentration: 8mM,1.96 ± 0.039
same,NP40-soluble protein abundance,concentration: 10mM,2.13 ± 0.11
UniProt Q969U7|Q969U7-2,NP40-soluble protein abundance,concentration: 1mM,1.02 ± 0.072
same,NP40-soluble protein abundance,concentration: 2mM,1.01 ± 0.012
same,NP40-soluble protein abundance,concentration: 4mM,0.965 ± 0.055
same,NP40-soluble protein abundance,concentration: 6mM,0.983 ± 0.029
same,NP40-soluble protein abundance,concentration: 8mM,0.978 ± 0.072
same,NP40-soluble protein abundance,concentration: 10mM,0.986 ± 0.081
UniProt Q96QF0|Q96QF0-2,NP40-soluble protein abundance,concentration: 1mM,0.996 ± 0.032
same,NP40-soluble protein abundance,concentration: 2mM,0.946 ± 0.021
same,NP40-soluble protein abundance,concentration: 4mM,1.03 ± 0.034
same,NP40-soluble protein abundance,concentration: 6mM,1.001 ± 0.0051
same,NP40-soluble protein abundance,concentration: 8mM,0.994 ± 0.062
same,NP40-soluble protein abundance,concentration: 10mM,0.979 ± 0.078
RPRD1B (UniProt Q9NQG5),NP40-soluble protein abundance,concentration: 1mM,0.969 ± 0.12
same,NP40-soluble protein abundance,concentration: 2mM,0.943 ± 0.039
same,NP40-soluble protein abundance,concentration: 4mM,0.971 ± 0.049
same,NP40-soluble protein abundance,concentration: 6mM,0.993 ± 0.089
same,NP40-soluble protein abundance,concentration: 8mM,1.02 ± 0.034
same,NP40-soluble protein abundance,concentration: 10mM,0.854 ± 0.15
